Source: PubChem BioAssay (NCI)
Compounds without any hit were thinned out: in the full panel of roughly 83,000, 20% have a hit.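 The test compound was applied at a single concentration to cells in 96-well plates for 48 hours, and percent growth was recorded.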 Calls of active or inactive are those of the source. The calls were made as follows: active = growth percent below 10; inactive = the rest.

Tests used:
Assay in all cases: NCI-60 one-dose screen, 48 h (100 = growth as untreated, 0 = no growth, -100 = all killed)
Conditions in all cases: 10 µM unless noted
NCI-H23 lung = tested on: NCI-H23 lung
NCI-H226 lung = tested on: NCI-H226 lung
NCI-H322M lung = tested on: NCI-H322M lung
HOP-62 NSCLC = tested on: HOP-62 NSCLC
NCI-H460 lung = tested on: NCI-H460 lung
HOP-92 NSCLC = tested on: HOP-92 NSCLC
NCI-H522 lung = tested on: NCI-H522 lung
A549/ATCC NSCLC = tested on: A549/ATCC NSCLC
786-0 renal = tested on: 786-0 renal
COLO 205 colon = tested on: COLO 205 colon
DU-145 prostate = tested on: DU-145 prostate
MALME-3M melanoma = tested on: MALME-3M melanoma
MDA-MB-231 breast = tested on: MDA-MB-231 breast
RXF 393 renal = tested on: RXF 393 renal
SF-268 CNS = tested on: SF-268 CNS
SF-295 CNS = tested on: SF-295 CNS
SF-539 CNS = tested on: SF-539 CNS
UACC-257 melanoma = tested on: UACC-257 melanoma
M14 melanoma = tested on: M14 melanoma
K-562 leukemia = tested on: K-562 leukemia

Measured: growth

OCc1cnccc1NC12CC3CC(CC(C3)C1)C2
inactive: NCI-H23 lung 102% | NCI-H226 lung 95.4% | NCI-H322M lung 103% | HOP-62 NSCLC 101% | NCI-H460 lung 100% | HOP-92 NSCLC 86.2% | NCI-H522 lung 86.1% | A549/ATCC NSCLC 96% | 786-0 renal 101% | COLO 205 colon 91.1% | DU-145 prostate 104% | MALME-3M melanoma 99.4% | MDA-MB-231 breast 97.6% | RXF 393 renal 99.9% | SF-268 CNS 98.3% | SF-295 CNS 102% | SF-539 CNS 108% | UACC-257 melanoma 90% | M14 melanoma 100%

CCOC(=O)C(C)(CSSCC(C)(NC(=O)c1ccc2ccccc2c1)C(=O)OCC)NC(=O)c1ccc2ccccc2c1 (stereo not drawn)
inactive: NCI-H23 lung 98.3% | NCI-H226 lung 97.9% | NCI-H322M lung 96.7% | HOP-62 NSCLC 105% | NCI-H460 lung 102% | HOP-92 NSCLC 105% | NCI-H522 lung 92.9% | A549/ATCC NSCLC 26.4% | COLO 205 colon 121% | DU-145 prostate 117% | K-562 leukemia 91.1% | MALME-3M melanoma 115% | MDA-MB-231 breast 114% | SF-268 CNS 102% | SF-295 CNS 96.2% | SF-539 CNS 114% | M14 melanoma 114%
active: UACC-257 melanoma -17.8%

CCCOC(=O)c1ccc([N+](=O)[O-])o1
inactive: NCI-H23 lung 108% | NCI-H226 lung 109% | NCI-H322M lung 108% | HOP-62 NSCLC 114% | NCI-H460 lung 91.4% | HOP-92 NSCLC 109% | NCI-H522 lung 85.4% | A549/ATCC NSCLC 101% | 786-0 renal 108% | COLO 205 colon 120% | DU-145 prostate 118% | MALME-3M melanoma 116% | MDA-MB-231 breast 103% | RXF 393 renal 109% | SF-268 CNS 100% | SF-295 CNS 120% | SF-539 CNS 93.8% | UACC-257 melanoma 110% | M14 melanoma 98.8%

c1coc(CSc2ncnc3nc[nH]c23)c1
inactive: NCI-H23 lung 103% | NCI-H226 lung 101% | NCI-H322M lung 125% | HOP-62 NSCLC 99.7% | NCI-H460 lung 111% | HOP-92 NSCLC 57.8% | NCI-H522 lung 80% | A549/ATCC NSCLC 101% | 786-0 renal 97% | COLO 205 colon 113% | DU-145 prostate 108% | MALME-3M melanoma 125% | MDA-MB-231 breast 115% | RXF 393 renal 91.1% | SF-268 CNS 101% | SF-295 CNS 142% | SF-539 CNS 91.6% | UACC-257 melanoma 97.3% | M14 melanoma 101%

COc1ccc(-c2cnc(-c3ccc(F)cc3)[nH]2)cc1
inactive: NCI-H23 lung 88.2% | NCI-H226 lung 85.4% | NCI-H322M lung 213% | HOP-62 NSCLC 46.5% | NCI-H460 lung 103% | HOP-92 NSCLC 82.5% | NCI-H522 lung 85.9% | COLO 205 colon 111% | DU-145 prostate 113% | K-562 leukemia 57.1% | MALME-3M melanoma 288% | MDA-MB-231 breast 100% | SF-268 CNS 92.6% | SF-295 CNS 96.6% | SF-539 CNS 105%
active: A549/ATCC NSCLC -55.7% | UACC-257 melanoma -25.1% | M14 melanoma -17.3%

COc1ccc(C(=O)Cn2cnc3c(Nc4cc(C(=O)Nc5ccc(N6CCN(CCO)CC6)cc5)ccc4C)ncnc32)cc1
inactive: NCI-H23 lung 98.2% | NCI-H226 lung 96.9% | NCI-H322M lung 101% | HOP-62 NSCLC 97.3% | NCI-H460 lung 108% | HOP-92 NSCLC 121% | NCI-H522 lung 87.8% | A549/ATCC NSCLC 108% | 786-0 renal 98.5% | COLO 205 colon 104% | DU-145 prostate 105% | MALME-3M melanoma 116% | MDA-MB-231 breast 110% | RXF 393 renal 113% | SF-268 CNS 98.6% | SF-295 CNS 93.2% | SF-539 CNS 98.2% | UACC-257 melanoma 104% | M14 melanoma 95.3%

Cc1ccc2oc(=O)cc(C3C(C#N)=C(N)Oc4c3ccc3ccccc43)c2c1 (stereo not drawn)
inactive: NCI-H23 lung 89.8% | NCI-H226 lung 87.1% | NCI-H322M lung 89.2% | HOP-62 NSCLC 63.7% | NCI-H460 lung 84.1% | HOP-92 NSCLC 87.3% | NCI-H522 lung 48.6% | A549/ATCC NSCLC 71.1% | 786-0 renal 81.3% | COLO 205 colon 70.3% | DU-145 prostate 96.3% | MALME-3M melanoma 95.5% | MDA-MB-231 breast 81.9% | RXF 393 renal 79.2% | SF-268 CNS 82.7% | SF-295 CNS 75.8% | SF-539 CNS 82.6% | UACC-257 melanoma 85.4% | M14 melanoma 61.5%

O=C1c2ccccc2C(=O)c2c(NCCN=Cc3c(O)ccc4ccccc34)cccc21
inactive: NCI-H23 lung 92.9% | NCI-H226 lung 91.7% | NCI-H322M lung 91.4% | HOP-62 NSCLC 47% | NCI-H460 lung 88.7% | HOP-92 NSCLC 37.9% | NCI-H522 lung 84.7% | A549/ATCC NSCLC 19.9% | COLO 205 colon 85.3% | DU-145 prostate 51.7% | K-562 leukemia 77.7% | MALME-3M melanoma 113% | MDA-MB-231 breast 84.4% | SF-268 CNS 82.3% | SF-295 CNS 65.1% | SF-539 CNS 91.4% | M14 melanoma 65.8%
active: UACC-257 melanoma -5.35%

COc1ccccc1S(=O)(=O)Nc1ccc2c3c(cc(-c4cnn(C5CC5)c4)nc13)C(=O)N2C
inactive: NCI-H23 lung 67.5% | NCI-H226 lung 79.7% | NCI-H322M lung 70.7% | HOP-62 NSCLC 50.7% | NCI-H460 lung 66.7% | HOP-92 NSCLC 40.7% | NCI-H522 lung 64.6% | A549/ATCC NSCLC 66.4% | 786-0 renal 68.2% | COLO 205 colon 39.2% | DU-145 prostate 85.1% | MALME-3M melanoma 63.9% | MDA-MB-231 breast 52.8% | RXF 393 renal 89.8% | SF-268 CNS 84.3% | SF-295 CNS 53.7% | SF-539 CNS 60.8% | UACC-257 melanoma 66.2% | M14 melanoma 61.1%
